Active and inactive are the calls of the source. How the source made its calls: active means hit-call score of the fitted dose curve at least 0.9, where 1 is the maximum; inactive means score below 0.9.
How the values were obtained:
[1] = read-out: Matrix Metallopeptidase 1 (MMP1), MMP1 (gene 4312); experiment: BSK_hDFCGF_MMP1: BioMAP Diversity Plus: hDFCGF Assay for Matrix Metallopeptidase 1 (MMP1) Biomarker Activity (AID 2283064); settings: primary human foreskin fibroblasts; actives raise or lower the signal
How it was run: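 Primary human foreskin fibroblasts exposed to chemicals for 24 h; MMP1 measured by ELISA. Cytotoxicity tracked by SRB staining in parallel cultures; bidirectional fit relative to DMSO.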

[2] = read-out: Vascular cell adhesion molecule 1 (VCAM1), VCAM1 (gene 7412); experiment: BSK_hDFCGF_VCAM1: BioMAP Diversity Plus: hDFCGF Assay for Vascular cell adhesion molecule 1 (VCAM1) Biomarker Activity (AID 2283065); settings: primary human foreskin fibroblasts; actives raise or lower the signal;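 on AC50: VCAM-1 protein level quantified by ELISA after 24 h chemical exposure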
How it was run: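 ELISA read-out of VCAM-1 on human skin fibroblasts, 24 h post-dose; gain or loss of signal fitted bidirectionally against DMSO baseline.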

[3] = read-out: Plasminogen activator inhibitor-1 (PAI1), SERPINE1 (gene 5054); experiment: BSK_hDFCGF_PAI1: BioMAP Diversity Plus: hDFCGF Assay for Plasminogen activator inhibitor-1 (PAI1) Biomarker Activity (AID 2283066); settings: primary human foreskin fibroblasts; actives raise or lower the signal
How it was run: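 PAI-1 levels, determined by ELISA, served as the endpoint in human foreskin fibroblast cultures exposed to compound for 24 h, with DMSO as baseline.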

[4] = read-out: Intercellular Adhesion Molecule 1 (ICAM1), ICAM1 (gene 3383); experiment: BSK_KF3CT_ICAM1: BioMAP Diversity Plus: KF3CT Assay for Intercellular Adhesion Molecule 1 (ICAM1) Biomarker Activity (AID 2283067); settings: primary human keratinocytes with fibroblasts; actives raise or lower the signal
How it was run: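 ELISA readout of ICAM-1; KF3CT human skin co-culture (keratinocytes + foreskin fibroblasts), 24 h post-dose; gain/loss fit vs DMSO baseline.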

[5] = read-out: Interferon-gamma inducible Protein 10 (IP10), CXCL10 (gene 3627); experiment: BSK_KF3CT_IP10: BioMAP Diversity Plus: KF3CT Assay for Interferon-gamma inducible Protein 10 (IP10) Biomarker Activity (AID 2283068); settings: primary human keratinocytes with fibroblasts; actives raise or lower the signal
How it was run: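 Signal is secreted/surface IP-10 by ELISA in a human primary skin co-culture of keratinocytes and foreskin fibroblasts, taken 24 h post-dosing; DMSO served as negative control.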

[6] = BSK_KF3CT_SRB: Viability Assessment in the BioMAP Diversity Plus: KF3CT Assay (AID 2283069); settings: primary human keratinocytes with fibroblasts;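 further: total protein by sulforhodamine B staining as a cytotoxicity measure; read 24 h after compound addition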
How it was run: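 Human keratinocyte and foreskin fibroblast co-culture exposed to chemical for 24 h. Total protein measured in parallel cultures by 0.1% sulforhodamine B staining after 10% TCA fixation, read at 560 nm; bidirectional fit relative to DMSO.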

[7] = read-out: Interleukin-1 alpha (IL1a), IL1A (gene 3552); experiment: BSK_KF3CT_IL1a: BioMAP Diversity Plus: KF3CT Assay for Interleukin-1 alpha (IL1a) Biomarker Activity (AID 2283070); settings: primary human keratinocytes with fibroblasts; actives raise or lower the signal
How it was run: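 Primary human keratinocyte plus foreskin fibroblast co-culture, dosed and measured at 24 h in 96-well plates. IL-1a level quantified by ELISA; bidirectional fit relative to DMSO.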

[8] = read-out: TIMP metallopeptidase inhibitor 2 (TIMP2), TIMP2 (gene 7077); experiment: BSK_KF3CT_TIMP2: BioMAP Diversity Plus: KF3CT Assay for TIMP metallopeptidase inhibitor 2 (TIMP2) Biomarker Activity (AID 2283071); settings: primary human keratinocytes with fibroblasts; actives raise or lower the signal
How it was run: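 Keratinocyte–fibroblast co-culture, 24 h exposure; TIMP-2 ELISA, DMSO-normalised bidirectional fit. Parallel SRB (0.1%, TCA-fixed, 560 nm) total-protein staining gauges cytotoxicity.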

[9] = read-out: Transforming growth factor beta 1 (TGFb1), TGFB1 (gene 7040); experiment: BSK_KF3CT_TGFb1: BioMAP Diversity Plus: KF3CT Assay for Transforming growth factor beta 1 (TGFb1) Biomarker Activity (AID 2283072); settings: primary human keratinocytes with fibroblasts; actives raise or lower the signal
How it was run: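 Signal changes in either direction, relative to DMSO, define activity here. TGF-b1 is read by ELISA from a human keratinocyte-fibroblast co-culture 24 h post-dose.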

[10] = read-out: C-C motif chemokine 2 (Homo sapiens) (UniProt P13500); experiment: BSK_KF3CT_MCP1: BioMAP Diversity Plus: KF3CT Assay for Monocyte Chemoattractant Protein 1 (MCP1/CCL2) Biomarker Activity (AID 2283073); settings: primary human keratinocytes with fibroblasts; actives raise or lower the signal
How it was run: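 KF3CT skin co-culture (keratinocytes/foreskin fibroblasts), 24 h post-dose; MCP-1 by ELISA; gain/loss of signal fit bidirectionally vs DMSO baseline.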

[11] = read-out: Matrix Metallopeptidase 9 (MMP9), MMP9 (gene 4318); experiment: BSK_KF3CT_MMP9: BioMAP Diversity Plus: KF3CT Assay for Matrix Metallopeptidase 9 (MMP9) Biomarker Activity (AID 2283074); settings: primary human keratinocytes with fibroblasts; actives raise or lower the signal;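 on AC50: MMP9 protein level quantified by ELISA in the co-culture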
How it was run: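 Human keratinocyte and foreskin fibroblast co-culture exposed to chemicals for 24 h; MMP9 biomarker measured by ELISA, bidirectional fitting relative to DMSO; cytotoxicity tracked by SRB total protein staining in parallel cultures.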

[12] = read-out: urokinase plasminogen activator (uPA), PLAU (gene 5328); experiment: BSK_KF3CT_uPA: BioMAP Diversity Plus: KF3CT Assay for urokinase plasminogen activator (uPA) Biomarker Activity (AID 2283075); settings: primary human keratinocytes with fibroblasts; actives raise or lower the signal
How it was run: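 Primary human keratinocyte/foreskin fibroblast co-culture exposed to chemical; uPA measured by ELISA at 24 h. Bidirectional fit versus DMSO, with parallel SRB total-protein staining for cytotoxicity.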

CD40, CD40 (gene 958) = experiment: BSK_LPS_CD40: BioMAP Diversity Plus: LPS Assay for CD40 Biomarker Activity (AID 2283076); settings: primary human HUVEC with PBMC; actives raise or lower the signal
How it was run: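 ELISA readout of CD40 in HUVEC/PBMC co-culture (BSK_LPS system), 24 h post-dosing; bidirectional curve fit, DMSO baseline; parallel SRB total-protein staining for cytotoxicity.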

[13] = read-out: E-selectin (Homo sapiens) (UniProt P16581); experiment: BSK_LPS_Eselectin: BioMAP Diversity Plus: LPS Assay for Eselectin Biomarker Activity (AID 2283077); settings: primary human HUVEC with PBMC; actives raise or lower the signal
How it was run: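 ELISA readout of E-selectin, 24 h post-dose, HUVEC + PBMC co-culture (LPS system). Gain or loss of signal vs DMSO baseline, bidirectional fit.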

[14] = read-out: Interleukin-8 (IL8), CXCL8 (gene 3576); experiment: BSK_LPS_IL8: BioMAP Diversity Plus: LPS Assay for Interleukin-8 (IL8) Biomarker Activity (AID 2283078); settings: primary human HUVEC with PBMC; actives raise or lower the signal
How it was run: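 HUVEC + PBMC co-culture, LPS-activated; test chemicals dosed, IL-8 read by ELISA at 24 h. Bidirectional curve fit vs DMSO baseline (gain or loss of signal).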

[15] = BSK_LPS_SRB: Viability Assessment in the BioMAP Diversity Plus: LPS Assay (AID 2283079); settings: primary human HUVEC with PBMC;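 further: total protein by sulforhodamine B absorbance as a cytotoxicity measure; measured one day after compound addition; fitted in both directions against DMSO so loss or gain of signal counts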
How it was run: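 HUVEC + PBMC co-culture, LPS-stimulated; compound 24 h. 10% TCA fix, 0.1% SRB stain, A560. Bidirectional fit vs DMSO.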

[16] = read-out: Interleukin-1 alpha (IL1a), IL1A (gene 3552); experiment: BSK_LPS_IL1a: BioMAP Diversity Plus: LPS Assay for Interleukin-1 alpha (IL1a) Biomarker Activity (AID 2283080); settings: primary human HUVEC with PBMC; actives raise or lower the signal
How it was run: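 HUVEC/PBMC co-culture, LPS system; 24 h after dosing; IL-1a by ELISA; gain or loss of signal fitted bidirectionally vs DMSO baseline.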

[17] = read-out: Monocyte Chemoattractant Protein-1 (MCP1), CCL2 (gene 6347); experiment: BSK_LPS_MCP1: BioMAP Diversity Plus: LPS Assay for Monocyte Chemoattractant Protein-1 (MCP1) Biomarker Activity (AID 2283081); settings: primary human HUVEC with PBMC; actives raise or lower the signal;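 on AC50: secreted MCP-1 protein quantified by ELISA in culture supernatant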
How it was run: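 ELISA read-out of MCP-1 after 24 h chemical dosing of a human umbilical vein endothelial cell/peripheral blood mononuclear cell co-culture stimulated with LPS. Gain or loss of signal fitted relative to DMSO controls.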

[18] = BSK_LPS_PGE2: BioMAP Diversity Plus: LPS Assay for Prostaglandin E2 (PGE2) Biomarker Activity (AID 2283082); settings: primary human HUVEC with PBMC; actives raise or lower the signal;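 on AC50: secreted prostaglandin E2 measured by ELISA in LPS-stimulated co-culture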
How it was run: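 Endpoint derived from bidirectional curve fitting versus DMSO of ELISA-measured PGE2 in LPS-stimulated human primary vascular co-culture (HUVEC with PBMC) harvested at 24 h.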

[19] = read-out: Macrophage colony-stimulating factor (MCSF), CSF1 (gene 1435); experiment: BSK_LPS_MCSF: BioMAP Diversity Plus: LPS Assay for Macrophage colony-stimulating factor (MCSF) Biomarker Activity (AID 2283083); settings: primary human HUVEC with PBMC; actives raise or lower the signal
How it was run: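 HUVEC + PBMC co-culture (human primary), 24 h post-dose; M-CSF by ELISA; gain/loss of signal fitted bidirectionally vs DMSO baseline.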

Measured: AC50

Sequence of E-selectin (Homo sapiens) (P16581 whole entry, looked up): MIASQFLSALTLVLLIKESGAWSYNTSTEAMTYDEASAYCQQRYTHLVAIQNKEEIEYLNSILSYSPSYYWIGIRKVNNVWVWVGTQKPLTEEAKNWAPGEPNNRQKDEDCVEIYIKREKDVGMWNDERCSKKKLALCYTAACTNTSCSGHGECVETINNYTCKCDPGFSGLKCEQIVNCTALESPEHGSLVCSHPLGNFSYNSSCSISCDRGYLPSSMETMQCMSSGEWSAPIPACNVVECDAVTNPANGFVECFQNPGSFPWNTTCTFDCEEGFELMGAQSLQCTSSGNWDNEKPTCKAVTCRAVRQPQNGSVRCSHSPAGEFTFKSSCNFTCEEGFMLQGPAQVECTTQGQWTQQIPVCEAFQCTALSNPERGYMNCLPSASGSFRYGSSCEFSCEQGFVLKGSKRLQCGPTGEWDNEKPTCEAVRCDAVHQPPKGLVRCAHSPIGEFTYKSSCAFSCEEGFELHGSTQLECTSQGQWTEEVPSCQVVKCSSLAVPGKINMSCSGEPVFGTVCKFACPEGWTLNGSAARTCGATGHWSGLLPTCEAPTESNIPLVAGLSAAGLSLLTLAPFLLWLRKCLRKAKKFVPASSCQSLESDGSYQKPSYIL

NC(=O)c1nc(-c2cccc(-c3cc(F)ccc3OCC(F)(F)C(F)(F)F)c2)n[nH]1
active: [1] 39.5 µM | [2] 35.1 µM | [3] 32.8 µM | [4] 35.2 µM | [5] 39.3 µM | [6] 37 µM | [7] 41.2 µM | [8] 35 µM | [9] 36.1 µM | [10] 34 µM | [11] 39.7 µM | [12] 43.1 µM | CD40, CD40 (gene 958) 22.6 µM | [13] 37.7 µM | [14] 33.7 µM | [15] 31.6 µM | [16] 41.4 µM | [17] 33.6 µM | [18] 38.2 µM | [19] 29.4 µM

Cc1oc2c(NC(=O)c3c(Cl)cccc3Cl)cccc2c1C(C)(C)O
active: [1] 10.7 µM | [3] 14.2 µM | [8] 5.2 µM | [13] 6.04 µM | [15] 26.5 µM | [18] 21.1 µM
inactive: all other assays above

O=C(OCCCCCCOC(=O)c1ccccc1)c1ccccc1
active: [18] 32.4 µM
inactive: all other assays above

CC(C)(O)c1ccc(CNC(=O)c2cccnc2Oc2ccc3nonc3c2)cc1
inactive: all assays above

CN(C)c1ccc(C(=C2C=CC(=[N+](C)C)C=C2)c2ccc(N(C)C)cc2)cc1
active: [1] 5.45 µM | [2] 3.25 µM | [3] 1.54 µM | [4] 10.8 µM | [5] 8.28 µM | [6] 5.24 µM | [7] 2.54 µM | [8] 1.29 µM | [9] 0.595 µM | [10] 3.97 µM | [11] 1.33 µM | [12] 2.85 µM | CD40, CD40 (gene 958) 0.438 µM | [13] 0.355 µM | [14] 1.26 µM | [15] 7.67 µM | [16] 0.147 µM | [17] 0.269 µM | [18] 1.13 µM | [19] 0.476 µM

O=C(Nc1ccc(Cl)cc1)Nc1ccc(Cl)c(Cl)c1
inactive: [4] | [5] | [6] | [7] | [8] | [9] | [10] | [12]
active: [1] 0.242 µM | [2] 0.47 µM | [3] 0.7 µM | [11] 1.49 µM | CD40, CD40 (gene 958) 2.42 µM | [13] 2.15 µM | [14] 1.74 µM | [15] 2.03 µM | [16] 3.86 µM | [17] 3.51 µM | [18] 1.9 µM | [19] 11.8 µM

CCN(CC)C(=O)c1cc(S(=O)(=O)Cc2ccccc2)c(N2CCC(c3ccccc3)CC2)cc1N(CC)CCN(C)C
active: [3] 4.69 µM | [6] 28 µM | [11] 24 µM | CD40, CD40 (gene 958) 8.94 µM | [13] 27.6 µM | [14] 18.7 µM | [15] 10.5 µM | [16] 8.53 µM | [17] 19.5 µM | [19] 11.8 µM
inactive: [1] | [2] | [4] | [5] | [7] | [8] | [9] | [10] | [12] | [18]

CCN(Cc1cccnc1)C(=O)c1cccc(Cl)c1[C@]1(C)C(=O)N(Cc2ccc(OC)cc2OC)c2ccc(Cl)cc21
active: [1] 5.9 µM | [3] 9.31 µM | [5] 22.3 µM | [11] 4.21 µM | CD40, CD40 (gene 958) 5.26 µM | [13] 10.8 µM | [14] 5.54 µM | [15] 6.69 µM | [16] 4.18 µM | [17] 8.28 µM | [19] 6.54 µM
inactive: [2] | [4] | [6] | [7] | [8] | [9] | [10] | [12] | [18]

CN(C[C@@H](CC[N+]12CCC(C3CCCCC3)(CC1)CC2)c1ccc(Cl)c(Cl)c1)C(=O)c1cc(C(F)(F)F)cc(C(F)(F)F)c1
inactive: [18]
active: [1] 7.58 µM | [2] 7.41 µM | [3] 5.56 µM | [4] 12.3 µM | [5] 7.78 µM | [6] 6.58 µM | [7] 11.2 µM | [8] 7.76 µM | [9] 7.34 µM | [10] 9.72 µM | [11] 7.39 µM | [12] 10.5 µM | CD40, CD40 (gene 958) 19.1 µM | [13] 26.4 µM | [14] 24.8 µM | [15] 24.6 µM | [16] 18.4 µM | [17] 23.4 µM | [19] 23.6 µM

O=C(O)c1ccccc1C(=O)OCc1ccccc1
inactive: all assays above

O=C(O)Cn1c(=O)n(Cc2ccc(Br)cc2F)c(=O)c2ccc(Cl)cc21
active: [18] 10.5 µM
inactive: all other assays above

From PubChem BioAssay (EPA / NIEHS)
